Source: the supplement of paper PMC11732987, “Enantioselective OTUD7B fragment discovery through chemoproteomics screening and high-throughput optimisation” (Communications Chemistry, 2025)

Experiments:
Assay in all cases: log2 ratio of Biotin-Ahx-Ub-VS probe labelling (fragment/DMSO); higher = less target engagement (more negative = stronger competition), active = hit call of the paper (q ≤ 0.05, log2 ratio ≤ -1)
Details in all cases: compound concentration: 200 uM; treatment time: 3 h
USP42 = biological target: T1, USP42 (UniProt Q9H9J4)
T1 sequence (whole entry): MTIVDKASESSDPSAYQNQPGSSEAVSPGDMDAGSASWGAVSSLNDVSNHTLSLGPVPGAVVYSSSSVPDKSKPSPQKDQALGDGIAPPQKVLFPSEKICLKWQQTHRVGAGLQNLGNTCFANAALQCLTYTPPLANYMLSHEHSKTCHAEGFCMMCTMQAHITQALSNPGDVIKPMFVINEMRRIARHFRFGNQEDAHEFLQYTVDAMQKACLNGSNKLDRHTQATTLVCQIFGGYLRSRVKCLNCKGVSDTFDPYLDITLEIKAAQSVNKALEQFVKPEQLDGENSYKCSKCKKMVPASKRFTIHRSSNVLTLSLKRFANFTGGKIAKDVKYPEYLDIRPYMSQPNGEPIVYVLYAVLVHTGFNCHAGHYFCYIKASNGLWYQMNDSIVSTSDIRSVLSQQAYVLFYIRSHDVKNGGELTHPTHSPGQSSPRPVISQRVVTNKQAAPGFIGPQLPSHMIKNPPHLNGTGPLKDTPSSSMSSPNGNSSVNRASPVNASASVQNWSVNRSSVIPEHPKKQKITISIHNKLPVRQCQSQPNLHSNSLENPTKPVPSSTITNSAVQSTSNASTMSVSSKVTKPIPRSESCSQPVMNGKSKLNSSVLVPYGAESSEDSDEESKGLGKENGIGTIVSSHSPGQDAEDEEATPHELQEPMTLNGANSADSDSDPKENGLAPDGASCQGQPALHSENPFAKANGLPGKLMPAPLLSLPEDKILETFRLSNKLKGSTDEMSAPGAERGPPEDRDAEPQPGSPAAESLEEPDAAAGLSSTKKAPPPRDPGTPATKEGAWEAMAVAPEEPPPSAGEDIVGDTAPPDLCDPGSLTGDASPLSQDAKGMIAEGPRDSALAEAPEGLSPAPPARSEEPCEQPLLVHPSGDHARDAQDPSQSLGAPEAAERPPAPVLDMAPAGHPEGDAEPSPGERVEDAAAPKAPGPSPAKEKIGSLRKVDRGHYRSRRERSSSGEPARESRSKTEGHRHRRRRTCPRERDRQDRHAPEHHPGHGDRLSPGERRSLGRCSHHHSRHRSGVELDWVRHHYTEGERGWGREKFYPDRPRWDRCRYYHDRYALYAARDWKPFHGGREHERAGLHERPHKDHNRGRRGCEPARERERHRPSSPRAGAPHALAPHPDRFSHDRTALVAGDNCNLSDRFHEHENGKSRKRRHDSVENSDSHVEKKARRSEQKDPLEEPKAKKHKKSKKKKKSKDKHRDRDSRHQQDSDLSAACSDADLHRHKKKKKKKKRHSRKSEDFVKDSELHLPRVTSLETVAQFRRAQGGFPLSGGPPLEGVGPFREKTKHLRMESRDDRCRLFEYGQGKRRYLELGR
Summary of the method: (§1)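 Triplicate samples of HEK293T lysate, 495 µg each, received fragment at 200 µM or vehicle for 3 h, followed by Biotin-Ahx-Ub-VS (0.5 µM final) for 1 h. After NeutrAvidin enrichment of labelled DUBs and LysC/trypsin digestion, peptides were run by diaPASEF LC-MS/MS. The values are average log2 fragment/vehicle ratios from global-median-normalised Spectronaut label-free quantities, tested by unpaired t-test on proteins having ≥2 unique peptides.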

USP46 = USP46 (UniProt P62068)
USP46, sequence (P62068 whole entry): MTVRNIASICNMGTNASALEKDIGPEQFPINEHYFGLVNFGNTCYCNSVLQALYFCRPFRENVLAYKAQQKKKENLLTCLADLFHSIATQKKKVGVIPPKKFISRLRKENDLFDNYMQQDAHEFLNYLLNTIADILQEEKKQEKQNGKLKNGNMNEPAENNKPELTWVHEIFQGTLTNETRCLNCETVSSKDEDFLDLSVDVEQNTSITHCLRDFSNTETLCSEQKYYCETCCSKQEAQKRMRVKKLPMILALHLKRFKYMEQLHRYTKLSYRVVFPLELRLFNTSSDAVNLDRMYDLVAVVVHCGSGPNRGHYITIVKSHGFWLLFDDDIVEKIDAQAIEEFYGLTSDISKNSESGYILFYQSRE
Summary of the method: as §1

USP47 = biological target: T2, USP47 (UniProt Q96K76)
T2 sequence (whole entry): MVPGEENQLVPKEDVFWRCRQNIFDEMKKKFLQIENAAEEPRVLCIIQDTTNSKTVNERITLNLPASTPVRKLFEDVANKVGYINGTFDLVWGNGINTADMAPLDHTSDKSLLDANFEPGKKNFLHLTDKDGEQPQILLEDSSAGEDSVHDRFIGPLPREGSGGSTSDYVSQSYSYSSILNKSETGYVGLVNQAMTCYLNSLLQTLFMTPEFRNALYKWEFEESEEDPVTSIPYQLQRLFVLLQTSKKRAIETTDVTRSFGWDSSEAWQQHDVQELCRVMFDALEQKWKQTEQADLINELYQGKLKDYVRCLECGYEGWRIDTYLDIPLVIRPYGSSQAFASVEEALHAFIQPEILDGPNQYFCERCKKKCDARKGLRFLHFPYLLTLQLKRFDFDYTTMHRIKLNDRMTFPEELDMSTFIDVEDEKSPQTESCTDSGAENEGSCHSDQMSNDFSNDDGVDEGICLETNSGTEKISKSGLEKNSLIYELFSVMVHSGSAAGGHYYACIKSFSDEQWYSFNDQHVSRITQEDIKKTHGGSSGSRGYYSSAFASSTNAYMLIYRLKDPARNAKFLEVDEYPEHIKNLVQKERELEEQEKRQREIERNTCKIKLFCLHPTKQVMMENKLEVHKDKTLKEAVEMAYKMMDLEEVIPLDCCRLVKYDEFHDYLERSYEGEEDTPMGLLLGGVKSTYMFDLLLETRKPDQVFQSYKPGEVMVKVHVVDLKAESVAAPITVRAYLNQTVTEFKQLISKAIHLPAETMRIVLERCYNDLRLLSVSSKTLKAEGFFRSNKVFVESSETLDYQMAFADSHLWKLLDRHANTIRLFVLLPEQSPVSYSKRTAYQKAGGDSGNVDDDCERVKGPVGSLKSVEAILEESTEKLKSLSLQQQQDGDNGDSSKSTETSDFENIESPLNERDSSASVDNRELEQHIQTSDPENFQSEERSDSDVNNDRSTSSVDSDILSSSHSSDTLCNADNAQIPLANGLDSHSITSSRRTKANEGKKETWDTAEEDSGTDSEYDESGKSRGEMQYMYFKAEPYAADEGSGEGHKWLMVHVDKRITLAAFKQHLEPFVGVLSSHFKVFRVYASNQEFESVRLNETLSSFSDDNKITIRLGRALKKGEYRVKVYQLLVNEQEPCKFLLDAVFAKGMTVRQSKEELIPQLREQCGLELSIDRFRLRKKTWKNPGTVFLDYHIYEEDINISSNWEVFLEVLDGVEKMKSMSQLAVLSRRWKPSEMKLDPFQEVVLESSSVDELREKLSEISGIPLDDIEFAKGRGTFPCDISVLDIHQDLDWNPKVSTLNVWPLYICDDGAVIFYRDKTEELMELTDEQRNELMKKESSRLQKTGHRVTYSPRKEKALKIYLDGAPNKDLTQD
Summary of the method: as §1

USP48 = biological target: T3, USP48 (UniProt Q86UV5)
T3 sequence (whole entry): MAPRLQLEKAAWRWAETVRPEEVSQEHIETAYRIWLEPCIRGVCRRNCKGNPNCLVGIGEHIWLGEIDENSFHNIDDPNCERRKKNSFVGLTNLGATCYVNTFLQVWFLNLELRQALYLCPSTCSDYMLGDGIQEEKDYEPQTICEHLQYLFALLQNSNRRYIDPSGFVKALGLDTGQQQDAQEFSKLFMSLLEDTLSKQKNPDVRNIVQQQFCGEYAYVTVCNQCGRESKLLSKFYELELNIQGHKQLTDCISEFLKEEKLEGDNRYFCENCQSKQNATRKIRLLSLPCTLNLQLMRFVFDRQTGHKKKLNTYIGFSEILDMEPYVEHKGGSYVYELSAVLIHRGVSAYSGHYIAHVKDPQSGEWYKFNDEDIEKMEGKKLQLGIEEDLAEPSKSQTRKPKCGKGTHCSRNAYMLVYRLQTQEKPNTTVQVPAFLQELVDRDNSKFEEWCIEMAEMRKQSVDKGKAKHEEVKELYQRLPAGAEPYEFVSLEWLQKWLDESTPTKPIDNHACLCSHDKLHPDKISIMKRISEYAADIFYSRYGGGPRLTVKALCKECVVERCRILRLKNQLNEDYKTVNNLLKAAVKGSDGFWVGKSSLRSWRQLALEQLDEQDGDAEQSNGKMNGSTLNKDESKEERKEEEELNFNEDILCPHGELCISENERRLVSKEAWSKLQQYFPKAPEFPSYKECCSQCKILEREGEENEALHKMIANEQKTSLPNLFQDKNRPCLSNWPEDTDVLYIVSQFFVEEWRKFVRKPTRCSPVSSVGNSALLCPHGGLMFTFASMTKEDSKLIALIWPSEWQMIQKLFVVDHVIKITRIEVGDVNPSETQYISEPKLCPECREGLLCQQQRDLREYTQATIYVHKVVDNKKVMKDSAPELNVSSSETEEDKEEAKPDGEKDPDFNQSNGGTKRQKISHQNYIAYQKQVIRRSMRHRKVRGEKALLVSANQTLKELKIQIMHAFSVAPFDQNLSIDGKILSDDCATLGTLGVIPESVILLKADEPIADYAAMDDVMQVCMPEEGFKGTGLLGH
Summary of the method: as §1

USP5 = biological target: T4, USP5 (UniProt P45974)
T4 sequence (whole entry): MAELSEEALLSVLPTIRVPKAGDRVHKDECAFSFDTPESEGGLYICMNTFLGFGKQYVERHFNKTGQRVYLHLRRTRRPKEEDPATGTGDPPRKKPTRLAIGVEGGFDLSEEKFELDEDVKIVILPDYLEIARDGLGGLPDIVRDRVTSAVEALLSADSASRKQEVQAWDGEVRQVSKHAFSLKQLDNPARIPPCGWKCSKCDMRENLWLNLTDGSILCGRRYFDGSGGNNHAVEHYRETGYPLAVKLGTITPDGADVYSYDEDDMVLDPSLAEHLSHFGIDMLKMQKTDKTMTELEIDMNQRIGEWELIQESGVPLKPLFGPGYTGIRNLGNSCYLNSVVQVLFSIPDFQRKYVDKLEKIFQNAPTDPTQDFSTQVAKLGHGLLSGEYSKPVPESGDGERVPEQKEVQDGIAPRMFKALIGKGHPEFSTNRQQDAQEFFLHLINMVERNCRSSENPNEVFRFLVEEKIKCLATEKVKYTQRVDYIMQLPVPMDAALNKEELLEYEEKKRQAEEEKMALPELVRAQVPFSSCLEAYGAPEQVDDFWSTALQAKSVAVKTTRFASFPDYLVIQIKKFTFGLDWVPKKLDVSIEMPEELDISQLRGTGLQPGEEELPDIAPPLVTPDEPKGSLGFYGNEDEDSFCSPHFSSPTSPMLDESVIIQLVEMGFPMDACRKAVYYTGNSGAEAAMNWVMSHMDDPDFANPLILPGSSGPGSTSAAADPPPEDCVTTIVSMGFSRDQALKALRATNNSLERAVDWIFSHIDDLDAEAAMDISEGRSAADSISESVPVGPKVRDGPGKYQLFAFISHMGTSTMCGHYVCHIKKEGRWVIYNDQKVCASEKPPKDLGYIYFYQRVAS
Summary of the method: as §1

USP54 = USP54 (UniProt Q70EL1)
Summary of the method: as §1

USP7 = USP7 (UniProt Q93009)
USP7, sequence (Q93009 whole entry, looked up): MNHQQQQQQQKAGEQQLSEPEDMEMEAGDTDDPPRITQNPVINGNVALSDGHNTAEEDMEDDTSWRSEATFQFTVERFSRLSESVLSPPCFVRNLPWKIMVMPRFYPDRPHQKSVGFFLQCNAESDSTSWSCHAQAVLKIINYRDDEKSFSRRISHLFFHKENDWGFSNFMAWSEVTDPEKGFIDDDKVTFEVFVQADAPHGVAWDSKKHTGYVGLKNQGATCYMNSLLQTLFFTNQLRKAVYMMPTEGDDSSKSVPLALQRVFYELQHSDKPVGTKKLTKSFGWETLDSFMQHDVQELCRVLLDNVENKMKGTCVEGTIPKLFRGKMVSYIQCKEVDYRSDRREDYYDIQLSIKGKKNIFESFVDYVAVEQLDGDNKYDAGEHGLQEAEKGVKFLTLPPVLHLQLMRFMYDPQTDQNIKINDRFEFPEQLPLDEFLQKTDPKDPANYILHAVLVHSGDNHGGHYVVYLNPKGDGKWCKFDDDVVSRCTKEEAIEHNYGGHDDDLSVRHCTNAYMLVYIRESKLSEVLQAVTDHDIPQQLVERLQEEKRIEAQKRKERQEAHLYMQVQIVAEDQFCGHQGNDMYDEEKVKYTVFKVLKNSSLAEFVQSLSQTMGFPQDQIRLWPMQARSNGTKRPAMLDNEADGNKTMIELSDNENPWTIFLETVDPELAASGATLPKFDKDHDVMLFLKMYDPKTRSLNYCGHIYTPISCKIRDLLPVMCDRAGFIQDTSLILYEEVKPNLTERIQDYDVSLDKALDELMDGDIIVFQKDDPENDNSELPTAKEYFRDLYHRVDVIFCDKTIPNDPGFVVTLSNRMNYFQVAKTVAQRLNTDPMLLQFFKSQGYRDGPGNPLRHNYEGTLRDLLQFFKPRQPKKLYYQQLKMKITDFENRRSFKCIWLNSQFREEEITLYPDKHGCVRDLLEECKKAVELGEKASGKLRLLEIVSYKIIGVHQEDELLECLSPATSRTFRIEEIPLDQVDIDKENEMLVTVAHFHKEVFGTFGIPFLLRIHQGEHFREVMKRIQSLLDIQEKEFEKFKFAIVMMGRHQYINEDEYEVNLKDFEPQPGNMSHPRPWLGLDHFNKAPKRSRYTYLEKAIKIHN
Summary of the method: as §1

USP8 = biological target: T5, USP8 (UniProt P40818)
T5 sequence (whole entry): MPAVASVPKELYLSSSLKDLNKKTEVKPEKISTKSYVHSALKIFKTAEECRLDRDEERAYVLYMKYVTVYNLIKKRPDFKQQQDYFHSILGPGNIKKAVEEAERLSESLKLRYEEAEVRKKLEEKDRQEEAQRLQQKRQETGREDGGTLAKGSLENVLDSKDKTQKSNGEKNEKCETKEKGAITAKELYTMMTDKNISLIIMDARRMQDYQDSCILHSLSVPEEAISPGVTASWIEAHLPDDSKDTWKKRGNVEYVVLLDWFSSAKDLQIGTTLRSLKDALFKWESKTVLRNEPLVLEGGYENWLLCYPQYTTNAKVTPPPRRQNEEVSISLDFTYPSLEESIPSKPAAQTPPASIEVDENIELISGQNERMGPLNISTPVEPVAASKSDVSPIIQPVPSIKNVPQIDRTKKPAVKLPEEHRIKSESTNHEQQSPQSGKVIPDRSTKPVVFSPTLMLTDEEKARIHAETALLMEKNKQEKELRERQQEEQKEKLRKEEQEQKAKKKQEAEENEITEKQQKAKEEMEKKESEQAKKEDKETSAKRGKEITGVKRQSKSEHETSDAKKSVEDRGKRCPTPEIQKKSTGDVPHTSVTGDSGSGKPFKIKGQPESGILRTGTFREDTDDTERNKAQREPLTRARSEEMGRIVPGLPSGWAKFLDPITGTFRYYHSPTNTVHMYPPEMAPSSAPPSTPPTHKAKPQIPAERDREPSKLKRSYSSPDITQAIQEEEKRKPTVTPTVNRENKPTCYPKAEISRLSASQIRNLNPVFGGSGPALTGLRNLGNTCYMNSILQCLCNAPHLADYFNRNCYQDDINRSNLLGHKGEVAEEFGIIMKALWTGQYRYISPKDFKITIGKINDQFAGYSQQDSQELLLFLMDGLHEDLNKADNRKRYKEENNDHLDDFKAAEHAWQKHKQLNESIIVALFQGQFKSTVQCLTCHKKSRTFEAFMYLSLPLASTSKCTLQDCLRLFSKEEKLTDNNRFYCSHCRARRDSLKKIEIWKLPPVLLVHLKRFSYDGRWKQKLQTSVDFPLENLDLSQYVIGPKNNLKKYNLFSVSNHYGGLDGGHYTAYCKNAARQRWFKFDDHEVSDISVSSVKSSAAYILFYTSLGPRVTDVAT
Summary of the method: as §1

USP9X = USP9X (UniProt Q93008)
USP9X, sequence (Q93008 whole entry): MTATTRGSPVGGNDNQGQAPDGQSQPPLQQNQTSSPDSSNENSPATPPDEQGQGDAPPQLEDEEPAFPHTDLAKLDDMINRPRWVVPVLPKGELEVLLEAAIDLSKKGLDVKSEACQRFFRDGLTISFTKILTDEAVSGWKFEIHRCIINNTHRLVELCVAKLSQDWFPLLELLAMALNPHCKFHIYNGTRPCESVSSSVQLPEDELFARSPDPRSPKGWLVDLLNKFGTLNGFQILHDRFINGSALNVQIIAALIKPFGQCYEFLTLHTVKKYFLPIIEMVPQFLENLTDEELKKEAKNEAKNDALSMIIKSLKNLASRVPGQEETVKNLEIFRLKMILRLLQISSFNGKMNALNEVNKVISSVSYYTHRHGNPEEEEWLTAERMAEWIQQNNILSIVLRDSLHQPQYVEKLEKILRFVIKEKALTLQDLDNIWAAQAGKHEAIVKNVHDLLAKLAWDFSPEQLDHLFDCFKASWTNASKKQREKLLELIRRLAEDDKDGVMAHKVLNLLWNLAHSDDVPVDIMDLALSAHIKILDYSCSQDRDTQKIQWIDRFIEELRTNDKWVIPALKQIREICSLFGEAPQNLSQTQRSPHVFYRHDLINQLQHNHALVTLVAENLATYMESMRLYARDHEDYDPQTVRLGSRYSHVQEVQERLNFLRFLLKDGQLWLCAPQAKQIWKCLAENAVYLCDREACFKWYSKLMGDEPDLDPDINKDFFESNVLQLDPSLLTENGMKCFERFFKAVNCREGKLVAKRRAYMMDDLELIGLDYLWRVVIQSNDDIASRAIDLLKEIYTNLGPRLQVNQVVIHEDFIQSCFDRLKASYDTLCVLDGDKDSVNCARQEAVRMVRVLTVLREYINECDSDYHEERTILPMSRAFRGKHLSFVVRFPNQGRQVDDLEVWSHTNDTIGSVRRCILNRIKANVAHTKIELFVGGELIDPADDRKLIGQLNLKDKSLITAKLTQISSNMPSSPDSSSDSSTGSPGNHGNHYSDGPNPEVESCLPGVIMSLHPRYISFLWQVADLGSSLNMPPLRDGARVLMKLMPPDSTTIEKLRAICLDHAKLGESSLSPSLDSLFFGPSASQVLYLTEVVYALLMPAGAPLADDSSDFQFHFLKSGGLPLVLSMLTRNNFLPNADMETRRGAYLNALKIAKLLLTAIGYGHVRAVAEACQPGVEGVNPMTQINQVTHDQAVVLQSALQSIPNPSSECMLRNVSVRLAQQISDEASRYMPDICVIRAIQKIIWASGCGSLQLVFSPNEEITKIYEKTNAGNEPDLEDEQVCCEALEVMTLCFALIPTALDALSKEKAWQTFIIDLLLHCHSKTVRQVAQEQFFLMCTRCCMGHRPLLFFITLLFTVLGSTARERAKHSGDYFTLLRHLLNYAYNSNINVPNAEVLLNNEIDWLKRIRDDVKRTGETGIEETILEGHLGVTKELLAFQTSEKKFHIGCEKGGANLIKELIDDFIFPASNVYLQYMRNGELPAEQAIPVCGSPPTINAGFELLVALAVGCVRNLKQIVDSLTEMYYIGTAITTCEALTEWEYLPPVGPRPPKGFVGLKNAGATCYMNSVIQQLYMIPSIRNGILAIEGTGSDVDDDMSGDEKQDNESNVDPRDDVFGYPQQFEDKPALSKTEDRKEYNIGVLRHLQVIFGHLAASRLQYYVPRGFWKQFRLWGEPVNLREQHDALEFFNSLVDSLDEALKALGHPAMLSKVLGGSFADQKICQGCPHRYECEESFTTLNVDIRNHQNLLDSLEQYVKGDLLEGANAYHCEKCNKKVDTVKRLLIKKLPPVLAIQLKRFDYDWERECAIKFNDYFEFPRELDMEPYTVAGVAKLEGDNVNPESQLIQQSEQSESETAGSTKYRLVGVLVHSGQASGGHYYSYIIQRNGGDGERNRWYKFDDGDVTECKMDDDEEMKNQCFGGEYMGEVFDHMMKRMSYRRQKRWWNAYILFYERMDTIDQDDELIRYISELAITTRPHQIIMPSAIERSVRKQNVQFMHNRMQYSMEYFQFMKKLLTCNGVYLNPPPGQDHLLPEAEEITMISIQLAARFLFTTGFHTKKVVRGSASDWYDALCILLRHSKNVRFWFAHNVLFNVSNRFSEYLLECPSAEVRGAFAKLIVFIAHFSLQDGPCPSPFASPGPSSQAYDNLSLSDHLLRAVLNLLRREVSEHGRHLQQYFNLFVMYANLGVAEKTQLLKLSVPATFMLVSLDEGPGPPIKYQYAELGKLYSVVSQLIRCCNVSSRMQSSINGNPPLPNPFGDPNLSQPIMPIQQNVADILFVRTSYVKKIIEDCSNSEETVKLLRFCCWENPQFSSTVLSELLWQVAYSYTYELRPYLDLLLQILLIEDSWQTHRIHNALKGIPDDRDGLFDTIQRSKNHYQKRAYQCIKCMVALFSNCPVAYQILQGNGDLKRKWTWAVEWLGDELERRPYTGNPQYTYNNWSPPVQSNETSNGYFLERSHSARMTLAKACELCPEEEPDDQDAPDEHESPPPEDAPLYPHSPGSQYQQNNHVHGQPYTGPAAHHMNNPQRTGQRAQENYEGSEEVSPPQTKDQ
Summary of the method: as §1

UniProt O00487 = biological target: UniProt O00487
UniProt O00487, sequence (O00487 whole entry): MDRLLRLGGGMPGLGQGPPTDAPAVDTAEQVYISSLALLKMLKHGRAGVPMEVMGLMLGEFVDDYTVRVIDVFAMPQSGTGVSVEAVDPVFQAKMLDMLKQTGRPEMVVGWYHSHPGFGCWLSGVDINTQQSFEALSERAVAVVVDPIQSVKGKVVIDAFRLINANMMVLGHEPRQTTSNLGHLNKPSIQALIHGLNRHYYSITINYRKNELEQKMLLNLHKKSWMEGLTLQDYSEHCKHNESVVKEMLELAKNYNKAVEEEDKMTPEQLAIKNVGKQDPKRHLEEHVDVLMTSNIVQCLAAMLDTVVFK
Summary of the method: as §1

Measured: log2 ratio of Biotin-Ahx-Ub-VS probe labelling

Cc1ccc(C(=O)NCCNC(=O)CCl)cc1
inactive: USP42 -0.216 | USP46 0.0112 | USP47 -0.158 | USP48 -0.318 | USP5 -0.123 | USP54 0.576 | USP7 -0.262 | USP8 -0.271 | USP9X -0.316 | UniProt O00487 -0.0816
